A short description of assay [1]: reduced viability of SK-BR-3 breast cancer cells – cell-based, 24 h, human, pilot screen (AID 572).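 Note: compound exposure lasted between 18 and 24 h rather than exactly 24 h; 100% = carrier-treated control wells.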 The conditions noted are these: SK-BR-3 viability, CellTiter-Glo luminescence, at 10 µM, stronger effect = lower value.
A short description of assay [2]: HUVEC growth inhibition – cell-based, human, primary screen (AID 575;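 active = viability at or below 30% in both replicate assays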;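 note: 100% = median of untreated cell wells with 0.1% DMSO on each plate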). Conditions: HUVEC proliferation, CellTiter-Glo luminescence, 72 h; at 10 µM; stronger effect = lower value.
A short description of assay [3]: H69AR cell proliferation blockers – human, duplicate replicates, primary screen (AID 580;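 active = viability at or under a set limit in both replicates, limit being median viability minus 3 SD, cut at about 48% in these data, passing the limit was not always enough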;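 note: 100% = mean luminescence of untreated wells and 0% = no signal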). Conditions: H69AR lung tumor cells viability, ATP luminescence, 72 h; at 10 µM; stronger effect = lower value.
Assay [4] is described as follows: MRP1 drug-resistance reversers in H69AR cells – cell-based, doxorubicin co-treatment, pilot screen (AID 601;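 active = viability loss from added drug above about 55%, and viability with drug at most 40%, in both replicates, limit read from the data, passing the limit was not always enough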). Conditions: CellTiter-Glo, 72 h, at 10 µM; for differential viability (reversal): stronger effect = higher value. A general note: ATP-based viability assays read luminescence as a measure of living cells.
The nature of assay [5]: yeast transport mutant growth inhibition pilot in 384-well plates, post-Golgi transport modulator project (AID 636; in the data active = inhibition above about 31%). The conditions noted are these: absorbance 615 nm, about 18 h, stronger effect = higher value.
Assay [6] in a line: growth suppression of yeast trafficking mutant, preliminary HTS, modulators of trafficking downstream of Golgi apparatus project, 1536-format plate, OD 615 nm (AID 637; in the data active = inhibition above about 30%). Conditions: yeast transport mutant growth, absorbance 615 nm, 18 h; stronger effect = higher value.
Assay [7] can be described thus: S. cerevisiae growth inhibition in permissive medium (OD615), pilot counter-assay for S. cerevisiae lifespan shortening project, permissive growth control (AID 705;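 active = growth inhibition above 25% in both replicates, a cutoff set 3 SD above the mean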). Conditions: OD615, 24 h, at 10 µM, stronger effect = higher value.
The nature of assay [8]: S. cerevisiae growth inhibition in restrictive medium, OD615, pilot screen, restrictive growth control, yeast lifespan reduction project (AID 706;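 active = growth inhibition above a set limit, 3 SD over mean compound inhibition, in both replicates, cut at about 43% in these data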;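 note: modified DeaD lifespan yeast strain shifted to restrictive glucose medium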). The conditions noted are these: OD615, 48 h, at 10 µM, stronger effect = higher value.
A short description of assay [9]: doxorubicin toxicity protection in MRP-1 cells – H69AR cells, CellTiter-Glo, duplicate, MRP-1 activator project, pilot screen (AID 807;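 active = viability increase at or above a cutoff of the median across tested compounds plus 3 SD, cut at about 8.5% in these data, passing the limit was not always enough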;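 note: compound pretreatment 18-22 h then 72 h combined with doxorubicin; 0% = doxorubicin alone and 100% = vehicle without doxorubicin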). Conditions: H69AR viability with doxorubicin, CellTiter-Glo luminescence; at 10 µM; stronger effect = higher value.
The nature of assay [10]: viability of HCT116 without oncogenic beta-catenin – human colon tumor cells, pilot screen (AID 823;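 active = cell viability at or below a set limit in both duplicate runs, the limit being the all-compound median minus 4 SD, cut at about 23% in these data, passing the limit was not always enough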;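 note: 0% = wells killed by 20 µM Hyamine and 100% = untreated DMSO cell wells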). The conditions noted are these: HCT116 beta-catenin knockout viability, CellTiter-Glo, 60 h; at 10 µM; stronger effect = lower value.
A short description of assay [11]: viability of PTEN-null HCT116 cells – cell-based, HCT116 clonal line, CellTiter-Glo, pilot screen (AID 824;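 active = viability at or below 27.92% in each of two runs, the all-compound median minus 4 SD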;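 note: 0% = 20 µM Hyamine control and 100% = vehicle cell control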). Conditions: HCT116 PTEN-deleted viability, 60 h, at 10 µM, stronger effect = lower value.
A short description of assay [12]: RAM pathway blockade in budding yeast – dse1pr::URA3 reporter, 5-FOA selection, pilot screen (AID 869;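 active = inhibition over a set limit, the all-compound mean plus 3 SD, in both replicate runs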;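 note: 0% = DMSO wells with no growth and 100% = 10 µM 1-NA-PP1 with full growth; RAM network block rescues cells from 5-FOA so hits raise OD615 growth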). Conditions: S. cerevisiae dse1pr::URA3 5-FOA growth, OD615, 2 d; at 10 µM; stronger effect = higher value; strain carries analog-sensitive mutant Cbk1 kinase.
Assay [13] can be described thus: RAM signaling pathway blockade in yeast – S. cerevisiae, Pdr1DBD-CYC8 efflux-inhibited sensitized strain, primary screen (AID 1298;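 active = RAM network inhibition above 8.4% in each of two replicates, 3 SD over the compound average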;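 note: 0% = DMSO untreated cells without growth and 100% = 10 µM 1-NA-PP1 full growth; higher means more yeast growth rescued from 5-FOA killing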). The conditions noted are these: S. cerevisiae cbk1-as DSE1-URA3 strain, 5-FOA growth OD615, 2 d; at 50 µM; stronger effect = higher value.
Where [14] appears, read: H69AR cells + 2 uM doxorubicin, measured here: viability with 2 uM doxorubicin, stronger effect = lower value.
[15] abbreviates: H69AR cells, compound alone cytotoxicity.

The values below come from PubChem BioAssay.

Inconclusive results are not listed. The source made the active and inactive calls.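 Rule for the calls, unless noted: active = viability at or below 10% of carrier control in both of two separate runs; inconclusive = viability at or below 10% in only one of the two runs; inactive = the rest.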

As a reminder, the viability is a read-out of living cells in per cent, often relative to untreated cells. Usually inhibition stands for the relative decrease from the control value, in per cent. Turning to `Cc1ccc(C(=O)Nc2c(C(=O)N3CCOCC3)cnn2-c2ccccc2)cc1`, the viability in assay [1] is 103% (inactive); in assay [2], 94.5% (inactive); in assay [3] it was 91.8% (inactive); in assay [4] (setting [14]), 75.3%; in assay [4] (setting [15]), 91.8%; in assay [10], 103% (inactive). Further, the viability in [11] is 102% (inactive). Besides, the differential viability (reversal) in [4] (H69AR cells + 2 uM doxorubicin) is 16.5% (inactive). The inhibition in assay [5] is -4.27% (inactive); in [6], -2.91% (inactive); in assay [12], 0.475% (inactive). The values for the growth inhibition in assay [7] and in assay [8] were -7.86% (inactive) and -9.73% (inactive), respectively. In addition, the viability increase in assay [9] was -1.89% (inactive). The RAM network inhibition in assay [13] was -1.3% (inactive).

Regarding `Cc1ccc(C)n1-c1ccc(-n2cnnn2)cc1`, the viability is 103% (inactive) in assay [1]; 97.5% (inactive) in [2]; 76.6% in assay [4] (setting [14]); 52.4% in [4] (setting [15]); 9.95% (active) in assay [10]; 10.3% (active) in assay [11]. Moreover, the differential viability (reversal) in [4] (H69AR cells + 2 uM doxorubicin) is -24.2% (inactive). The figures for the inhibition in [5], in assay [6] and in [12] were -3.47% (inactive), -1.09% (inactive) and 1.65% (inactive), respectively. Besides, the growth inhibition in assay [7] was -9.52% (inactive); in [8], 0.21% (inactive). Moreover, the viability increase in assay [9] was -7.7% (inactive). In addition, the RAM network inhibition in assay [13] was 5.78% (inactive).

On to `Brc1ccc2ncnc(Nc3ccc(N4CCOCC4)cc3)c2c1`, for which the viability was 86% (inactive) in assay [1]; 77.8% (inactive) in [3]; 91.9% in assay [4] (setting [14]); 77.8% in assay [4] (setting [15]); 81.9% (inactive) in assay [10]; 72.9% (inactive) in assay [11]. Moreover, in assay [4] (H69AR cells + 2 uM doxorubicin), the differential viability (reversal) was -14.1% (inactive). Also, the inhibition in [5] is -2.27% (inactive); in assay [6], -4.36% (inactive); in assay [12] it was 1.01% (inactive). Besides, the results for the growth inhibition in assay [7] and in [8] were -5.24% (inactive) and 11% (inactive), respectively. The viability increase in [9] was -6.53% (inactive). In addition, the RAM network inhibition in assay [13] was 3.74% (inactive).

Consider `Cc1cccc(OCC(=O)Nc2ccc(N3CCCC3)cc2)c1C`, for which the viability is 112% (inactive) in assay [1]; 88.2% (inactive) in assay [2]; 59.7% in assay [4] (setting [14]); 56.5% in [4] (setting [15]); 72.4% (inactive) in [10]; 84.8% (inactive) in assay [11]. In assay [4] (H69AR cells + 2 uM doxorubicin), the differential viability (reversal) was -3.12% (inactive). Further, the inhibition in [5] is -9.2% (inactive); in assay [6] it was 1.64% (inactive); in assay [12], 2.95% (inactive). Besides, the growth inhibition in [7] is 15.7% (inactive); in assay [8] it was 14.8% (inactive). Also, the viability increase in [9] was -3.79% (inactive). For the same compound, in assay [13], the RAM network inhibition was 5.36% (inactive).

`COc1ccc(NC(=O)Nc2ccc(N3CCCC3=O)cc2)cc1OC`: the viability in [1] was 126% (inactive); in assay [2], 104% (inactive); in assay [3], 104% (inactive); in [4] (setting [14]), 89.1%; in [4] (setting [15]), 104%; in [10] it was 107% (inactive). In addition, the viability in assay [11] was 93.8% (inactive). In [4] (H69AR cells + 2 uM doxorubicin), the differential viability (reversal) was 15.2% (inactive). Besides, the results for the inhibition in assay [5], in assay [6] and in assay [12] were -4.93% (inactive), -3.64% (inactive) and 0.135% (inactive), respectively. In addition, the growth inhibition was -1.9% (inactive) in assay [7] and 3.45% (inactive) in assay [8]. The viability increase in [9] was -3.97% (inactive). Further, the RAM network inhibition in assay [13] is 0.87% (inactive).

For `Cc1ccc(-c2cc(C(F)F)n3ncc(C(=O)N4CCN(c5ccccn5)CC4)c3n2)cc1`, the viability in assay [1] is 99.5% (inactive); in assay [2], 49.2% (inactive); in [4] (setting [14]), 52.2%; in assay [4] (setting [15]), 56%; in [10], 54.3% (inactive); in assay [11], 55.4% (inactive). Besides, the differential viability (reversal) in assay [4] (H69AR cells + 2 uM doxorubicin) was 3.75% (inactive). The inhibition was -6.4% (inactive) in assay [5], 6.5% (inactive) in assay [6] and -1.01% (inactive) in assay [12]. The growth inhibition is -6.85% (inactive) in [7] and 4.28% (inactive) in assay [8]. Besides, in assay [9], the viability increase is -5.43% (inactive). Besides, the RAM network inhibition in assay [13] is 6.29% (inactive).

On to `O=C(CCCn1c(=O)[nH]c2ccsc2c1=O)N1CCN(c2ccccn2)CC1`, for which the viability in assay [1] is 89% (inactive); in assay [2], 99.5% (inactive); in [3] it was 101% (inactive); in assay [4] (setting [14]) it was 94.5%; in [4] (setting [15]), 101%; in assay [10], 100% (inactive). In addition, in [4] (H69AR cells + 2 uM doxorubicin), the differential viability (reversal) is 6.23% (inactive). Further, the inhibition in assay [5] was -6.4% (inactive); in assay [6] it was -0.18% (inactive); in assay [12], 2.25% (inactive). Moreover, the values for the growth inhibition in assay [7] and in assay [8] were -0.715% (inactive) and 2.48% (inactive), respectively. In addition, in [9], the viability increase is -4.76% (inactive). Moreover, the RAM network inhibition in [13] was 4.21% (inactive).

On to `CCCn1c(=O)c(C(=O)NCc2ccccn2)c(O)c2ccccc21`, for which the viability in [1] is 78% (inactive); in assay [2] it was 101% (inactive); in [4] (setting [14]), 69.6%; in [4] (setting [15]), 57.5%; in assay [10], 87.4% (inactive); in assay [11], 104% (inactive). The differential viability (reversal) in assay [4] (H69AR cells + 2 uM doxorubicin) is -12% (inactive). Moreover, the inhibition in assay [5] is 2.27% (inactive); in [6], 13.6% (inactive); in assay [12], -1.17% (inactive). In addition, the growth inhibition in assay [7] is 4.69% (inactive); in [8], 12.5% (inactive). Also, the viability increase in assay [9] is 1.19% (inactive). Besides, in assay [13], the RAM network inhibition is -1.94% (inactive).

In the case of `O=C(Nc1ncc(Cc2ccccc2)s1)C1CCCO1` (stereo not drawn), the viability in assay [1] is 91.5% (inactive); in assay [2], 84.3% (inactive); in [3], 103% (inactive); in assay [4] (setting [14]), 92.2%; in assay [4] (setting [15]) it was 103%; in assay [10] it was 103% (inactive). The viability in assay [11] is 103% (inactive). Further, in assay [4] (H69AR cells + 2 uM doxorubicin), the differential viability (reversal) was 10.9% (inactive). Moreover, the inhibition was -4.67% (inactive) in [5], -9.34% (inactive) in assay [6] and 0.015% (inactive) in assay [12]. For the same compound, the results for the growth inhibition in assay [7] and in assay [8] were -14.2% (inactive) and 3.14% (inactive), respectively. In addition, the viability increase in assay [9] is 1.91% (inactive). In assay [13], the RAM network inhibition was -2.16% (inactive).

In the case of `CSC1=N/C(=C\C=C\c2cccs2)C(=O)S1`, the viability in [1] is 95% (inactive); in assay [2], 79.5% (inactive); in assay [4] (setting [14]), 67%; in assay [4] (setting [15]), 51.4%; in [10] it was 95% (inactive); in assay [11], 99.1% (inactive). Besides, the differential viability (reversal) in assay [4] (H69AR cells + 2 uM doxorubicin) is -15.6% (inactive). The inhibition in assay [5] is -1.15% (inactive); in assay [6], -6.17% (inactive); in assay [12], 1.66% (inactive). For the same compound, the growth inhibition in assay [7] was -8% (inactive); in assay [8], 0.455% (inactive). Besides, in [9], the viability increase was -3.44% (inactive). Also, the RAM network inhibition in assay [13] is 6.92% (inactive).

With `COc1cc(-c2nc(-c3ccncc3)no2)cc(OC)c1OC`, the viability was 100% (inactive) in assay [1]; 101% (inactive) in assay [2]; 89.1% (inactive) in assay [3]; 88% in assay [4] (setting [14]); 89.1% in [4] (setting [15]); 103% (inactive) in assay [10]. Besides, the viability in [11] was 99.3% (inactive). Moreover, the differential viability (reversal) in assay [4] (H69AR cells + 2 uM doxorubicin) is 1.12% (inactive). Moreover, the figures for the inhibition in assay [5], in [6] and in assay [12] were -5.87% (inactive), -2.18% (inactive) and 2.17% (inactive), respectively. Moreover, the growth inhibition in assay [7] was -1.17% (inactive); in assay [8], 11.1% (inactive). The viability increase in assay [9] was -2.77% (inactive). In addition, the RAM network inhibition in assay [13] was 3.72% (inactive).
